PHOSPHO1 inh: PubChem AID 1565; Phosphoethanolamine/phosphocholine phosphatase (Homo sapiens), Q8TCT1; recombinant PHOSPHO1, absorbance phosphatase assay; inhibition, % at 13.3 µM; 290,000 compounds, 1.1% hits; in the data active means inhibition above about 60%
PABP FP inh: PABP poly(A) RNA binding inhibitors, primary screen, biochemical, fluorescence polarization, uHTS. inhibition, % at 35 µM. 290,000 compounds, 1% hits. Polyadenylate-binding protein 1 (Homo sapiens), P11940;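 further: calls also rest on retests at 20 µM and on dose response follow-up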
CRFBP-R2 block: antagonists of CRF-BP/CRF-R2 complex, primary screen, cell-based, HEK293, calcium dye fluorescence, uHTS | 350,000 compounds, 0.59% hits | CRF-induced calcium fluorescence | AID 588475, 2011 | inhibition, % at 11.8 µM;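 active means inhibition of the ligand-induced calcium signal above about 50% at the single tested concentration, limit read from the data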
MLLE-PAM2 inh: inhibitors of PABP1 MLLE–PAM2 peptide binding, primary screen, biochemical, fluorescence polarization, FITC-PAM2, GST-MLLE; Polyadenylate-binding protein 1 (Homo sapiens), P11940; inhibition, % at 20 µM; 360,000 compounds, 0.36% hits; AID 588489, 2011; in the data active means inhibition above about 35%, passing the limit was not always enough;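 further: plate controls were DMSO wells with GST-MLLE for no effect and wells lacking GST-MLLE protein for full effect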
eIF4H FP inh: human eIF4H binding inhibitors, primary screen, translation initiation inhibitor project, biochemical, uHTS, fluorescence polarization; Eukaryotic translation initiation factor 4H (Homo sapiens), Q15056; eIF4H fluorescence polarization binding assay; inhibition, % at 35 µM; 290,000 compounds, 0.94% hits; AID 2012, 2009;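 further: calls also rest on retests at 20 µM and on dose response follow-up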
Active calls of the source: *. The list is not random: actives were taken first. Their share in the collection is about 2.6%. Unless noted, how the calls were made is not given here.

Results for CC(Oc1cccc(Br)c1)C(=O)Nc1cccc(S(=O)(=O)N2CCOCC2)c1 (stereo not drawn) ?
CRFBP-R2 block: -2; MLLE-PAM2 inh: 18

How did CCCc1cc(-c2n[nH]c(=S)n2C(C)c2ccccc2)cs1 (stereo not drawn) do in these assays?
PHOSPHO1 inh: 83*; PABP FP inh: 3; CRFBP-R2 block: 7; MLLE-PAM2 inh: -10; eIF4H FP inh: 13

What do the screens show for `COc1ccc(OC)c(C2CC(=O)N3CN(c4cccc(Cl)c4)CSC3=C2C#N)c1` (stereo not drawn)?
PHOSPHO1 inh: 94*; PABP FP inh: 15; CRFBP-R2 block: 33; MLLE-PAM2 inh: -31; eIF4H FP inh: 6

What do the screens show for `O=C(C/C=N\OCc1ccc([N+](=O)[O-])cc1)Nc1ccc(Br)cc1`?
PHOSPHO1 inh: 34; PABP FP inh: 2; CRFBP-R2 block: 84*; MLLE-PAM2 inh: 10; eIF4H FP inh: 0

How did COc1ccc2[nH]c(=O)c(CN(Cc3ccccc3)Cc3nnnn3CC3CCCO3)cc2c1 (stereo not drawn) do in these assays?
PHOSPHO1 inh: 21; PABP FP inh: 6; CRFBP-R2 block: -30; MLLE-PAM2 inh: -16; eIF4H FP inh: -1

Results for COc1ccc(N2C(=O)CSC2c2ccc(F)cc2)cc1 (stereo not drawn) ?
PHOSPHO1 inh: 30; PABP FP inh: 4; CRFBP-R2 block: 1; MLLE-PAM2 inh: -6; eIF4H FP inh: -5

What do the screens show for `O=C(NC1CCCCCC1)C1CCN(S(=O)(=O)c2ccc(F)cc2)CC1`?
PHOSPHO1 inh: -1; PABP FP inh: 2; CRFBP-R2 block: -8; MLLE-PAM2 inh: -2; eIF4H FP inh: 2

Results for CCC(C)[C@H](NC(=O)C1CC(=O)N(c2ccc3c(c2)OCO3)C1)C(=O)NC1CCCCC1 (stereo partly drawn) ?
PHOSPHO1 inh: -34; PABP FP inh: inconclusive; CRFBP-R2 block: -13; MLLE-PAM2 inh: 49*; eIF4H FP inh: inconclusive

What do the screens show for `CC(=O)N1CCc2cc(NC(=O)C3(C)CCN3Cc3ccccc3OC(F)F)ccc21` (stereo not drawn)?
MLLE-PAM2 inh: -4

Results for CCNc1nc(C#N)nc2c1ncn2-c1cc(F)cc(F)c1 ?
CRFBP-R2 block: -8; MLLE-PAM2 inh: -31

What do the screens show for `CC1(C)CC(=O)C=C(c2ccc(-c3cnc4ccccc4c3)cc2)C1=O`?
CRFBP-R2 block: -6; MLLE-PAM2 inh: -8

Results for COc1ccc(NS(=O)(=O)c2cccc(C(=O)N3CCN(S(=O)(=O)c4ccccc4)CC3)c2)cc1 ?
CRFBP-R2 block: 16; MLLE-PAM2 inh: 3

What do the screens show for `CCN(c1ccc(OC)cc1)S(=O)(=O)c1nnc(NC(=O)c2ccc(C)cc2)s1`?
PHOSPHO1 inh: -33; CRFBP-R2 block: -13; MLLE-PAM2 inh: -10

What do the screens show for `CCCNC(=O)c1nnsc1S(=O)(=O)c1ccc(Cl)cc1`?
PHOSPHO1 inh: 24; PABP FP inh: 2; CRFBP-R2 block: 70*; MLLE-PAM2 inh: 21; eIF4H FP inh: -6

What do the screens show for `CCNC(=O)N(C)c1c(CC)nc2ccc(C(=O)N3CCN(S(=O)(=O)CC)CC3)cn12`?
MLLE-PAM2 inh: -30

How did Cc1ccc(NC(=O)c2ccccc2SCC(=O)N2CCCC2)cc1S(=O)(=O)N(C)C do in these assays?
PHOSPHO1 inh: 48; PABP FP inh: 48; CRFBP-R2 block: -12; MLLE-PAM2 inh: 5; eIF4H FP inh: 4

What do the screens show for `O=C(NCc1ccncc1)c1cccc(S(=O)(=O)NCc2ccccc2)c1`?
PHOSPHO1 inh: 17; PABP FP inh: 62*; CRFBP-R2 block: -6; MLLE-PAM2 inh: 5; eIF4H FP inh: 13

What do the screens show for `Cc1ccc(CN(C)C(=O)COC(=O)CSc2ccc([N+](=O)[O-])cc2)cc1`?
CRFBP-R2 block: 12; MLLE-PAM2 inh: 43*

How did Cn1nnc(NC(=S)NC(=O)c2ccc3ccccc3c2)n1 do in these assays?
CRFBP-R2 block: 14; MLLE-PAM2 inh: 49*

Results for CCOc1ccc(CC(=O)Nc2sc(Cc3ccccc3)cc2C(N)=O)cc1OCC ?
PHOSPHO1 inh: 97*; PABP FP inh: -8; CRFBP-R2 block: 5; MLLE-PAM2 inh: 31; eIF4H FP inh: -4

What do the screens show for `CC(=O)N1C[C@H]2CON(C)[C@H]2C[C@H]1c1ccccc1Br`?
CRFBP-R2 block: -8; MLLE-PAM2 inh: 0

Results for CCc1ccc(NC(=O)C(C)OC(=O)C2CCN(c3ccc(C(F)(F)F)cn3)CC2)cc1 (stereo not drawn) ?
CRFBP-R2 block: -4; MLLE-PAM2 inh: 13
